# From PubChem BioAssay
# Several values for one entry are separate records, joined by “and”; a condition that tells them apart may be missing. Equal values may be shown once. Activity calls are given as the source filed them.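 How the source made its calls, unless noted: active means compounds killing one labelled cell type while sparing the other, by normalised counts and ratio limits, not self-fluorescent; inactive means the rest.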 Peptide text beside a SMILES is read from it.
# Assays:
# [1] = target: 6-phosphogluconate dehydrogenase, decarboxylating (Homo sapiens) (UniProt P52209); experiment: inhibition of human phosphogluconate dehydrogenase – biochemical, recombinant enzyme, NADPH absorbance, primary screen (AID 1159550;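 active means at least 20% inhibition of 6-phosphogluconate dehydrogenase activity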); conditions: recombinant 6PGD, NADPH absorbance 341 nm; at 10 µM; stronger effect = higher value
# [2] = EMT-state selective cytotoxicity in co-culture – imaging, PC-3E GFP, TEM4-18 mCherry, primary screen (AID 1345086); conditions: PC-3E GFP / TEM4-18 mCherry co-culture, imaging cell counts, at 1 µM; for red/green cell ratio (normalised): actives lie on both sides, counts scaled to control wells, 1 = unselective;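 on all read-outs here: cells exposed to compound for 72 h before imaging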;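 on red/green cell ratio (normalised): normalised mesenchymal count divided by normalised epithelial count so high means epithelial killing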
# [3] = target: Mitogen-activated protein kinase 7 (Homo sapiens) (UniProt Q13164); experiment: Gal4-ERK5 driven luciferase induction – cell-based, HTS, primary screen (AID 1508626;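 active means luciferase signal above three times the same-plate solvent-only control wells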;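 further: luciferase driven by Gal4-ERK5 fusion binding five Gal4 sites before minimal TATA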); conditions: HeLa Gal4-ERK5 transactivation, 18 h, at 5 µM, stronger effect = higher value
# [4] = measured here: epithelial PC-3E GFP cell survival
# [5] = measured here: mesenchymal TEM4-18 mCherry cell survival
# Sequence of Mitogen-activated protein kinase 7 (Homo sapiens) (Q13164 whole entry, looked up, the tested form may be a part): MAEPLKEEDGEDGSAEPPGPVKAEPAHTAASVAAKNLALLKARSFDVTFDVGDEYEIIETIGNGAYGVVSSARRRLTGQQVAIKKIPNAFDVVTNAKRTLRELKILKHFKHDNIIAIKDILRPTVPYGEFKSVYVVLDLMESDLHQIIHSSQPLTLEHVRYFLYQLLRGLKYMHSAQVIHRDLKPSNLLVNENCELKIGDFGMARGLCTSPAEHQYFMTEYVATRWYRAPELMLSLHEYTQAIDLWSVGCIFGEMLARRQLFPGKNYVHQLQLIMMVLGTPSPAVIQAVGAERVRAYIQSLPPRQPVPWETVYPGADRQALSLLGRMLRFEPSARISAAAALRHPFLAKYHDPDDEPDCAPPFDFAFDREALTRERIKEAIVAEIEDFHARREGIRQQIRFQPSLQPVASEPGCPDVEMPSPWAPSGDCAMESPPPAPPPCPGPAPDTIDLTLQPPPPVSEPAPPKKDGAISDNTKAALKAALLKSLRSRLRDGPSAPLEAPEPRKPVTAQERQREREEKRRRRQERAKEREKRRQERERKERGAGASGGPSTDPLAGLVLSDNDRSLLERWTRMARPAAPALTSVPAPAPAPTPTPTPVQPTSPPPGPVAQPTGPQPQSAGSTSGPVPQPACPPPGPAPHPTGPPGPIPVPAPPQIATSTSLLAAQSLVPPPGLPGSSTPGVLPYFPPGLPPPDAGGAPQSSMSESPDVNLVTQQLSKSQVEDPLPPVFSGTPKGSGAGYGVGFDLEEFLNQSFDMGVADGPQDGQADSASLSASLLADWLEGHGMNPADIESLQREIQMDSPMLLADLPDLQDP
# Sequence of 6-phosphogluconate dehydrogenase, decarboxylating (Homo sapiens) (P52209 whole entry, looked up): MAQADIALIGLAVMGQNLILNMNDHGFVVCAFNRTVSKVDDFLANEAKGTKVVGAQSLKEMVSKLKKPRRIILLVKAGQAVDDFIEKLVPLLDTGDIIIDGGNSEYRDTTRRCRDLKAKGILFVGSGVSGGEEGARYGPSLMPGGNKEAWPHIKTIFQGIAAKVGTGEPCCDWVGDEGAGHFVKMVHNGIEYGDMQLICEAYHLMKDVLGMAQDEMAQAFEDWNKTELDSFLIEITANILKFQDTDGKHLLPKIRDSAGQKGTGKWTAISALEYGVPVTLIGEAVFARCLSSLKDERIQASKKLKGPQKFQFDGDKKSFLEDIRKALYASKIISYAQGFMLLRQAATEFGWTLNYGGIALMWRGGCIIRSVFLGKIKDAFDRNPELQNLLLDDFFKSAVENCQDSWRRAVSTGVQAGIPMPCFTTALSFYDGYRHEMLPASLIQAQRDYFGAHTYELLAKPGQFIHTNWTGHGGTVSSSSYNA
Structure (SMILES),inhibition [1],red/green cell ratio (normalised) [2],"normalised cell number [2, 4]","normalised cell number [2, 5]",luciferase signal [3]
COc1cc(C)c2c(c1C=O)Oc1c(c(C)c(O)c3c1C(O)OC3=O)OC2=O (stereo not given),-0.395% (inactive),0.74 (inactive),0.95,0.7,44 AU (inactive)
C#CCCCCCCCCCCCC(O)CC(O)COC(C)=O (stereo not given),8.03% (inactive),0.83 (inactive),1.1,0.91,60 AU (inactive)
C=CC(C1=CC(=O)C(OC)=CC1=O)c1ccccc1 (stereo not given),-2.35% (inactive),1.14 (inactive),0.95,1.08,60 AU (inactive)
O=C(CC(=O)c1ccccc1)c1ccccc1,21.3% (active),0.84 (inactive),1.16,0.97,80 AU (inactive)
COc1cc(C(C)=O)cc(OC)c1O,-40.3% (inactive),1.05 (inactive),0.87,0.91,64 AU (inactive)
COc1ccc2c(=O)c(CC(=O)O)coc2c1,-1.05% (inactive),0.91 (inactive),0.98,0.89,60 AU (inactive)
CC1(C)CC23C(=O)CCC(O)C2(C)CCC13 (stereo not given),-0.3% (inactive),1 (inactive),1.11,1.11,72 AU (inactive)
COc1c2ccoc2cc2oc(C)cc(=O)c12,12.5% (inactive),0.91 (inactive),1.19,1.08,52 AU (inactive)
COC(=O)c1c(C)c2c(c(C)c1O)OC(=O)c1c(C)c(Cl)c(O)c(Cl)c1O2,11.2% (inactive),0.9 (inactive),1.03,0.93,128 AU (inactive)
CCC(C)C(NC)C(=O)O (stereo not given),-6.91% (inactive),1.02 (inactive),1.08,1.11,68 AU (inactive)
COc1cc(-c2coc3cc(OC)c(OC)c(OC)c3c2=O)cc(OC)c1OC,12.5% (inactive),1.13 (inactive),0.98,1.1,100 AU (inactive)
COc1cc(O)ccc1C(C)=O,12.4% (inactive),0.96 (inactive),0.95,0.91,124 AU (inactive)
CC(=O)Oc1ccc2c(c1OC(C)=O)OCC1(O)Cc3c(cc(OC(C)=O)c(OC(C)=O)c3OC(C)=O)C21 (stereo not given),18.4% (inactive),0.84 (inactive),1.08,0.91,44 AU (inactive)
CCCCCc1c2c(cc(O)c1C(=O)O)OC(=O)c1c(cc(OC)cc1C(=O)CCCC)O2,4.81% (inactive),0.98 (inactive),1.07,1.05,48 AU (inactive)
Cn1c(=O)[nH]c(=O)c2[nH]cnc21,5.61% (inactive),0.93 (inactive),1.22,1.13,52 AU (inactive)
OC[C@H]1O[C@@H](n2cnc3c(NCc4ccco4)ncnc32)[C@H](O)[C@@H]1O,3.79% (inactive),1.48 (inactive),0.37,0.55,40 AU (inactive)
COc1ccc(-c2coc3c(OC)c(OC)cc(O)c3c2=O)cc1,-3.95% (inactive),1.01 (inactive),1.18,1.19,56 AU (inactive)
CC(C)=CCOc1cc2oc(=O)ccc2cc1O,1.28% (inactive),1.03 (inactive),1.12,1.16,36 AU (inactive)
OC[C@@H](O)[C@@H](O[C@@H]1O[C@H](CO)[C@@H](O)[C@H](O)[C@H]1O)[C@H](O)[C@@H](O)CO,10.6% (inactive),0.88 (inactive),1.03,0.9,208 AU (inactive)
COc1ccc2c(c1)OCC(Cc1ccc(OC)c(OC)c1)C2=O (stereo not given),8.36% (inactive),0.98 (inactive),0.85,0.84,56 AU (inactive)
CC(C)C[C@H](N)C(=O)N[C@@H](C)C(=O)O (H-Leu-Ala-OH),3.68% (inactive),0.74 (inactive),1.26,0.93,16 AU (inactive)
O=C(Oc1cc(O)cc2c1C[C@@H](OC(=O)c1cc(O)c(O)c(O)c1)[C@@H](c1cc(O)c(O)c(O)c1)O2)c1cc(O)c(O)c(O)c1,10.8% (inactive),1.04 (inactive),0.96,0.99,44 AU (inactive)
O=c1c(O)c(-c2ccccc2)oc2ccccc12,1.99% (inactive),0.97 (inactive),1.03,1,24 AU (inactive)
COc1cc(O)c(C(C)=O)c(OC)c1,0.271% (inactive),0.74 (inactive),1.02,0.75,8 AU (inactive)
CC12CCCC(O)(C1)C1CC(C)(C)C1CC2 (stereo not given),-1.62% (inactive),0.85 (inactive),1.27,1.07,128 AU (inactive)
O=C(O)CCCN1C(=O)c2cccc3cccc(c23)C1=O,-3.59% (inactive),0.82 (inactive),1.29,1.06,48 AU (inactive)
CC(=O)Oc1ccc(O)cc1,4.32% (inactive),1.07 (inactive) and 1.15 (inactive),1.01 and 1.05,1.08 and 1.21,88 AU (inactive)
CC(=O)O[C@H]1C[C@@H](OC(C)=O)C(C)(C)C2CC(=O)[C@]3(C)C(CC[C@@]4(C)[C@H](c5ccoc5)OC(=O)[C@H]5O[C@]543)[C@]21C (stereo not given in full),6.24% (inactive),0.93 (inactive),0.94,0.87,16 AU (inactive)
COc1ccc(-c2coc3cc(O)ccc3c2=O)c(O)c1O,9.58% (inactive),0.97 (inactive),0.83,0.8,16 AU (inactive)
COc1c2ccccc2nc2occc12,7.87% (inactive),1.02 (inactive),1.03,1.05,40 AU (inactive)
